Reference: PubChem BioAssay
Activity calls are given as the source filed them.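 How the source made its calls, unless noted: active means inhibition at or above 50% at 10 µM; inactive means inhibition below 50%.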

What was measured:
[1] = inhibitors of TNFa-induced NFkB p65 translocation, primary screen, imaging, HUVEC, MLSMR starter and 10KST1 sets (AID 438;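 active means inhibition above 20% together with a positive visual image hit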;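 further: compound added about 3h40 before a 20 min TNFalpha stimulation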;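 on inhibition: signal is the nuclear over cytoplasmic p65 intensity ratio per well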); conditions: HUVEC TNFa-induced p65 nuclear translocation; cell count: measured here: nuclei count (cytotoxicity indicator), at 2.08 µM; inhibition: at 2 µM, stronger effect = higher value, 0% TNFa-plus-vehicle, 100% no-TNFa wells
[2] = inhibitors of mutant huntingtin aggregation, primary screen, imaging, exon1htt(103Q)mCFP cells, high-content imaging (AID 483;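 active means visual image review flags a hit and inhibition of aggregation exceeds 20%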;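 further: compound exposure lasted 3 days before fixation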;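 on nuclei count: percent of the per-plate median nuclei count of sample wells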); conditions: exon1htt(103Q)mCFP cell line, aggregate imaging, at 2 µM; inhibition of aggregation: stronger effect = higher value; nuclei count: measured here: cell count, toxicity
[3] = inhibitors of E-selectin induction by TNFa, primary screen, imaging, HUVEC, immunofluorescence, MLSMR starter and 10KST1 sets (AID 487;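 active means visually confirmed hit in the image check and inhibition above 20%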;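 on inhibition: signal is fraction of cell area covered by stained E-selectin grains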;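 on nuclei count: 100% = median nuclei count of all wells on the same plate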); conditions: HUVEC TNFalpha-induced E-selectin immunofluorescence imaging, at 2 µM; inhibition: stronger effect = higher value; nuclei count: measured here: cell number, toxicity
[4] = target: Voltage-gated potassium channel subunit beta-2 (Rattus norvegicus) (UniProt P62483); assay: KvBeta enzyme negative modulators, primary screen, biochemical, NADPH fluorescence (AID 622;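 active means fluorescence slope higher than the sample average by over 3 SD, cut at about -0.22 in these data, passing the limit was not always enough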;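 further: slope of raw intensity against log time taken from 70 to 1610 s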); conditions: recombinant KvBeta, 4-cyanobenzaldehyde reduction, at 10 µM, stronger effect = higher value
[5] = target: Voltage-gated potassium channel subunit beta-2 (Rattus norvegicus) (UniProt P62483); assay: KvBeta positive modulators, primary screen, biochemical, NADPH fluorescence (AID 623;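 active means NADPH fluorescence slope more negative than the mean of all samples by about 3 SD, 99.7% confidence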;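 further: fluorescence intensity change per second fitted from 20 to 320 s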); conditions: Recombinant KvBeta, NADPH fluorescence decrease slope, 10 min; at 10 µM; stronger effect = lower value
[6] = target: Alpha-2C adrenergic receptor (Homo sapiens) (UniProt P18825); assay: modulators of alpha2C/GIRK thallium flux, primary screen, cell-based, HEK293 alpha2C/GIRK1/2 (AID 624;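 active means fluorescence slope after compound addition differing from the mean of all screened samples at 99.7% confidence, in either direction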;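 further: slope of fluorescence ratio to pre-addition baseline per second over 15 to 24 s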); conditions: thallium flux BTC fluorescence, at 10 µM, actives lie on both sides
[7] = inhibitors of Sendai virus-induced IRF3 signaling, primary screen, TLR/RLR signaling modifier project, cell-based, Sendai virus stimulus, luciferase, 10K MLSCN set (AID 602276); conditions: HEK293 RL24 IRF3 luciferase reporter, at 10 µM, stronger effect = higher value;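 further: firefly luciferase from ISG56 promoter only with Renilla not read in this screen; 0% = Sendai virus plus DMSO and 100% = medium plus DMSO without virus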
[8] = inhibitors of poly I:C-induced TLR3 signaling, primary screen, cell-based, poly I:C stimulus, luciferase, 10K MLSCN set (AID 602277;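 active means inhibition of the reporter signal at or above 50%; inactive means inhibition below 50%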); conditions: HEK293-TLR3 RL24 IRF3 luciferase reporter, at 10 µM, stronger effect = higher value

Chain of Alpha-2C adrenergic receptor (Homo sapiens) (P18825 whole entry, looked up): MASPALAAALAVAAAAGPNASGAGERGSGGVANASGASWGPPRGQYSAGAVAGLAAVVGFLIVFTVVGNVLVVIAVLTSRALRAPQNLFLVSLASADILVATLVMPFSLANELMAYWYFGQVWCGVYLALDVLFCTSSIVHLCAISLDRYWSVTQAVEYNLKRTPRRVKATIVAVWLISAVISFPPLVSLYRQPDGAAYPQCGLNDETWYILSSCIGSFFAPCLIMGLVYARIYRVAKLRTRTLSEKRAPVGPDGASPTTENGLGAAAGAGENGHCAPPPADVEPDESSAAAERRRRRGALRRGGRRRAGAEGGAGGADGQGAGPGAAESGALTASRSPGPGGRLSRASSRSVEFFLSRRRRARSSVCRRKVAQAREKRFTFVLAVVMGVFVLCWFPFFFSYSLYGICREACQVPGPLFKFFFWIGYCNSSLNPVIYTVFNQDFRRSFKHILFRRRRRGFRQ
Chain of Voltage-gated potassium channel subunit beta-2 (Rattus norvegicus) (P62483 whole entry, looked up): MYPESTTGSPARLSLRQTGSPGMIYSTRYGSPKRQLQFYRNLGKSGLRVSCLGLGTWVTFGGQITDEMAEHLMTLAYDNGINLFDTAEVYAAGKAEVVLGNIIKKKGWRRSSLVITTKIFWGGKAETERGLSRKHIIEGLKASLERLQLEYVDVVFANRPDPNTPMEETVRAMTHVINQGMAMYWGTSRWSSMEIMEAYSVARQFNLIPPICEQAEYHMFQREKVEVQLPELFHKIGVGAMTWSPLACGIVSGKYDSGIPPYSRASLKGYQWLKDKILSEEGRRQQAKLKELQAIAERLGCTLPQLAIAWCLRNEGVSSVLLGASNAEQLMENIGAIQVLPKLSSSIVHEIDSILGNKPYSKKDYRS

Row | SMILES | cell count [1] | inhibition [1] | inhibition of aggregation [2] | nuclei count [2] [%] | inhibition [3] | nuclei count [3] [%] | fluorescence slope [4] | NADPH fluorescence slope [5] | slope [6] | inhibition [7] | inhibition [8]
1 | CCCS(=O)(=O)N1CCCC(C(=O)NC2CCCC(C)C2C)C1 (stereo not given) | 357 | -0.5% (inactive) | 7.4% (inactive) | 92.6 | -13.1% (inactive) | 105 | -0.551 (inactive) | 2.2e-05 (inactive) | 0.00599 (inactive) | 9.58% (inactive) | -2.45% (inactive)
2 | C/C(=N\O)C(=O)C(CN1CCCCC1)CN1CCCCC1 | 386 | 0.5% (inactive) | -0.1% (inactive) | 89.2 | -144% (inactive) | 98.1 | -0.437 (inactive) | 1.9e-05 (inactive) | 0.00389 (inactive) | -5.16% (inactive) | 25.3% (inactive)
3 | O=C1c2ccccc2C(=O)N1CCC(=O)N1CCc2ccccc21 | 359 | 5.9% (inactive) | 22.4% (inactive) | 92.8 | -71.6% (inactive) | 109 | -0.393 (inactive) | -2.1e-05 (inactive) | 0.005 (inactive) | -1.4% (inactive) | -26.2% (inactive)
4 | COc1ccc(NC(=O)c2cc(C3CC3)on2)c(OC)c1 | 603 | -2.9% (inactive) | -2.2% (inactive) | 116 | -29.1% (inactive) | 107 | -0.587 (inactive) | -4.2e-05 (inactive) | 0.00532 (inactive) | -6.03% (inactive) | 2.94% (inactive)
5 | C/C=C(\C)c1nnc(NC(=O)OCC)s1 | 743 | -5% (inactive) | -16% (inactive) | 115 | -52% (inactive) | 110 | -0.342 (inactive) | -5.8e-05 (inactive) | 0.00534 (inactive) | -36.1% (inactive) | -51.1% (inactive)
6 | CCN(CCNC(=O)C1CCN(S(C)(=O)=O)CC1)c1ccccc1 | 395 | 3.8% (inactive) | -13.1% (inactive) | 113 | -24.7% (inactive) | 117 | -0.32 (inactive) | -3e-05 (inactive) | 0.00548 (inactive) | 15.1% (inactive) | 25.2% (inactive)
7 | COc1cccc(C2CC(c3c(Cl)cccc3Cl)n3nc(N)nc3N2)c1 (stereo not given) | 568 | 13.8% (inactive) | -23.3% (inactive) | 75.1 | 25.6% (inactive) | 92.1 | -0.504 (inactive) | -1.9e-05 (inactive) | 0.00695 (inactive) | 22.2% (inactive) | 23.9% (inactive)
8 | CCOC(=O)C1=C(C)OC(N)=C(C#N)C1c1ccoc1 (stereo not given) | 558 | -4.8% (inactive) | -7.5% (inactive) | 81.3 | 24.7% (inactive) | 78.9 | -0.428 (inactive) | -6.9e-05 (inactive) | 0.00431 (inactive) | 9.81% (inactive) | 33% (inactive)
9 | COc1cccc(/C=N/n2cnnc2)c1OCc1ccccc1 | 473 | -2.6% (inactive) | -7% (inactive) | 104 | 2.5% (inactive) | 109 | -0.448 (inactive) | 1.1e-05 (inactive) | 0.00389 (inactive) | 20.5% (inactive) | 12.5% (inactive)
10 | CCOC(=O)c1sc(NC(=O)CSc2nnc3c4ccccc4n(CC)c3n2)nc1C | 478 | 1.6% (inactive) | 6.7% (inactive) | 106 | -6.3% (inactive) | 110 | -0.333 (inactive) | -1.9e-05 (inactive) | 0.00568 (inactive) | -6.56% (inactive) | 7.93% (inactive)
11 | Cc1ccc(C(=O)Nc2ccc3c(c2)OCO3)cc1S(=O)(=O)N1CCCC1 | 396 | 0% (inactive) | 12.6% (inactive) | 83.3 | 14.2% (inactive) | 107 | -0.398 (inactive) | 1.4e-05 (inactive) | 0.00564 (inactive) | 10.6% (inactive) | -64.5% (inactive)
12 | Clc1ss/c(=N\c2ccccn2)c1Cl | 623 | -6.5% (inactive) | -1.1% (inactive) | 112 | -39.9% (inactive) | 124 | -0.483 (inactive) | -0.000216 (inactive) | 0.0043 (inactive) | -8.89% (inactive) | -24% (inactive)
13 | O=C(CSc1ncnc2c1oc1ccccc12)Nc1ccccc1F | 613 | -13.5% (inactive) | -13.9% (inactive) | 107 | -10.1% (inactive) | 116 | -0.549 (inactive) | 3.9e-06 (inactive) | 0.00808 (inactive) | 1.97% (inactive) | 16.6% (inactive)
14 | COc1ccc(S(=O)(=O)N2Cc3ccccc3CC2C(=O)Nc2ccc(O)cc2)cc1OC (stereo not given) | 772 | -2.9% (inactive) | -7.4% (inactive) | 119 | -42.8% (inactive) | 114 | -0.556 (inactive) | -6e-05 (inactive) | 0.0071 (inactive) | 8.15% (inactive) | 29.5% (inactive)
15 | O=C(CCN1C(=O)c2ccccc2C1=O)N1CCN(C(=O)c2ccccc2)CC1 | 548 | 2.5% (inactive) | 7.3% (inactive) | 98.2 | -145% (inactive) | 118 | -0.491 (inactive) | -4.1e-05 (inactive) | 0.00673 (inactive) | 9.17% (inactive) | 19.5% (inactive)
16 | N=c1c(C(=O)NCc2ccc3c(c2)OCO3)cc2c(=O)n3ccccc3nc2n1Cc1cccnc1 | 690 | -5.2% (inactive) | -21.7% (inactive) | 72.7 | -18.5% (inactive) | 109 | -0.427 (inactive) | 3.2e-05 (inactive) | 0.00617 (inactive) | 13.3% (inactive) | 23.4% (inactive)
17 | CCCN1CC23C=CC(O2)C(C(=O)O)C3C1=O (stereo not given) | 833 | -8.7% (inactive) | -27.3% (inactive) | 109 | -58.4% (inactive) | 124 | -0.518 (inactive) | -8.6e-07 (inactive) | 0.00688 (inactive) | 6.27% (inactive) | 15.9% (inactive)
18 | CN(Cc1cccs1)C(=O)CCc1ccc(S(=O)(=O)N2CCOCC2)cc1 | 475 | 1% (inactive) | -10.3% (inactive) | 94 | -10.9% (inactive) | 114 | -0.466 (inactive) | -3.6e-05 (inactive) | 0.00394 (inactive) | -6.32% (inactive) | 14.6% (inactive)
19 | O=C(NC12CC3CC(CC(C3)C1)C2)c1cncc(O)c1 | 708 | 13.5% (inactive) | -6.2% (inactive) | 102 | -200% (inactive) | 128 | -0.608 (inactive) | 5e-06 (inactive) | 0.0069 (inactive) | 7.2% (inactive) | 26.8% (inactive)
20 | COc1ccc(CN(C(=O)c2cccs2)c2nccs2)cc1OC | 457 | 3.9% (inactive) | -1.2% (inactive) | 112 | -60.6% (inactive) | 111 | -0.458 (inactive) | -3e-05 (inactive) | 0.00675 (inactive) | -2.48% (inactive) | 21.6% (inactive)
